The values below come from PubChem BioAssay (EPA / NIEHS).

The target in assay [1] is Nuclear respiratory factor 1 (Homo sapiens) (UniProt Q16656). Nature of the assay: ATG_NRF1_CIS: Attagene CIS-FACTORIAL HepG2 Assay for human Nuclear Respiratory Factor 1 (NRF1) Orphan Gene (AID 2282987). The following applies: HepG2 NRF1 cis-element reporter, Attagene multiplex; actives raise or lower the signal. A digest of the protocol:
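Endogenous factor activity was captured via cis-element-driven reporter transcripts in HepG2 cells. Following 24 h chemical treatment, transcripts were quantified by RT-PCR and capillary electrophoresis.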

Assay [2] in a line: ATG_NFI_CIS: Attagene CIS-FACTORIAL HepG2 Assay for human Nuclear Factor I (NFI) (AID 2282989). The following applies: HepG2 cis-regulatory reporter, NFI response element transcription; actives raise or lower the signal. A digest of the protocol:
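HepG2, transient MRTU, 24 h exposure; RNA→cDNA→PCR→FAM label→HpaI→CE fluorescence. Bidirectional fit, DMSO = baseline.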

Assay [3] addresses Myc proto-oncogene protein (Homo sapiens) (UniProt P01106). The experiment in a line: ATG_Myc_CIS: Attagene CIS-FACTORIAL HepG2 Assay for human Myelocytomatosis (Myc) Proto-Oncogene Transcription Factor (AID 2282990). The following applies: HepG2, Attagene cis-reporter transcription factor activity; actives raise or lower the signal. A digest of the protocol: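 HepG2, transient MRTU transfection (cis promoters, endogenous TFs); 24 h dosing; TriZol RNA → oligo(dT) RT → PCR → 6-FAM primer extension → HpaI cut → CE. Bidirectional fit vs DMSO.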

A short description of assay [4]: ATG_NF_kB_CIS: Attagene CIS-FACTORIAL HepG2 Assay for human Nuclear Factor Kappa B (NF-kB) (AID 2282991). The following applies: HepG2 Attagene cis-factorial NF-kB reporter mRNA; actives raise or lower the signal. Summed up: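 After 24 h compound incubation, transfected HepG2 cells yield total RNA; reporter cDNA is PCR-amplified, end-labelled with 6-FAM, HpaI-digested and analysed on a genetic analyser. Endogenous factor activity, DMSO-referenced bidirectional fit.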

The nature of assay [5]: ATG_NRF2_ARE_CIS: Attagene CIS-FACTORIAL HepG2 Assay for human Nuclear Factor Erythroid 2 Related Factor 2 (NFR2) response to Antioxidant Response Elements (ARE) (AID 2282992).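 As to AC50: reporter mRNA level measured by RT-PCR and capillary electrophoresis fluorescence.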 The following applies: HepG2 Attagene ARE/NRF2 reporter, transcription factor activity; actives raise or lower the signal. Summed up: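 Cis-factorial assay: transfected HepG2 reporter library, 24 h dosing, mRNA readout via RT-PCR/CE; DMSO-referenced bidirectional analysis.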

Assay [6] in a line: ATG_Oct_MLP_CIS: Attagene CIS-FACTORIAL HepG2 Assay for human Octamer-Binding Transcription Factor (Oct) (AID 2282993). The settings on record: HepG2 Attagene cis-factorial Oct reporter, mRNA; actives raise or lower the signal. A digest of the protocol:
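Multiplexed cis-reporter assay in human liver HepG2 cells, 24 h incubation. Reporter RNA amplified and labelled, then resolved by capillary electrophoresis; DMSO serves as negative control and baseline.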

For assay [7], the target named is Cellular tumor antigen p53 (Homo sapiens) (UniProt P04637). The experiment in a line: ATG_p53_CIS: Attagene CIS-FACTORIAL HepG2 Assay for human p53 Transcription Factor (AID 2282994). The settings on record: HepG2 p53 cis-element reporter, Attagene mRNA; actives raise or lower the signal. A digest of the protocol: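 Using HepG2 hepatoma cells carrying cis-acting multiplexed reporters, mRNA induction is detected after a 24 h exposure. Gain- and loss-of-signal responses are fitted relative to DMSO-treated cells.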
Chain of Cellular tumor antigen p53 (Homo sapiens) (P04637 whole entry, looked up): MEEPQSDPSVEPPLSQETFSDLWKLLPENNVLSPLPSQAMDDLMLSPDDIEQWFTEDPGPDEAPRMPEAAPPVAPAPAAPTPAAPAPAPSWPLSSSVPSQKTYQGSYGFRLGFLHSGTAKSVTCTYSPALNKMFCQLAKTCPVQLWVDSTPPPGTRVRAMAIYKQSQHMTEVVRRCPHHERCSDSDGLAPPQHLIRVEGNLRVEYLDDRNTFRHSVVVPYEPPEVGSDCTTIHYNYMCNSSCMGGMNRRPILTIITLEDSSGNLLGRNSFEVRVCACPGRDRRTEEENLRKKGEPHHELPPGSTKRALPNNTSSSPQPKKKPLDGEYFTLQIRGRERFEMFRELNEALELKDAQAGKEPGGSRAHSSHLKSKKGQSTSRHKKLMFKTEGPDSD

A short description of assay [8]: BSK_3C_TissueFactor: BioMAP Diversity Plus: 3C Assay for Tissue Factor Biomarker Activity (AID 2282997). The following applies: BioMAP 3C HUVEC, tissue factor biomarker readout; actives raise or lower the signal. Summed up: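 Human vascular primary cells (umbilical vein endothelium) received test chemical; Tissue Factor was determined by ELISA at 24 h, and both gain and loss of signal versus DMSO were fitted.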

Assay [9] in a line: BSK_3C_uPAR: BioMAP Diversity Plus: 3C Assay for Urokinase-type plasminogen activator receptor (uPAR) Biomarker Activity (AID 2282998). The settings on record: BioMAP 3C HUVEC, uPAR biomarker ELISA; actives raise or lower the signal. Summed up: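 Dose primary human umbilical vein endothelial cells, incubate 24 h, measure cell-surface uPAR by ELISA, then fit the signal in both directions against the DMSO negative control.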
On the technique in general: In an ELISA, binding on a coated surface is turned into a signal by an enzyme label.

Assay [10] is described as follows: BSK_3C_VCAM1: BioMAP Diversity Plus: 3C Assay for Vascular cell adhesion molecule 1 (VCAM1) Biomarker Activity (AID 2282999). The following applies: BioMAP 3C HUVEC, VCAM1 ELISA, cytokine-stimulated; actives raise or lower the signal. A digest of the protocol:
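Endothelial cells from human umbilical vein are treated with test chemical. At 24 h, VCAM-1 is measured by ELISA, and responses in either direction are fitted relative to DMSO.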

Read-out in assay [11]: Intercellular Adhesion Molecule 1 (ICAM1), ICAM1 (gene 3383)
The experiment in a line: BSK_3C_ICAM1: BioMAP Diversity Plus: 3C Assay for Intercellular Adhesion Molecule 1 (ICAM1) Biomarker Activity (AID 2283003). The settings on record: primary human endothelial cells (HUVEC); actives raise or lower the signal. Summed up:
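Human vascular endothelial primary cells, 3C conditions, 24 h treatment. ICAM-1 by ELISA.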

Assay [12] can be described thus: BSK_3C_Proliferation: Cell Proliferation Assessment in the BioMAP Diversity Plus: 3C Assay (AID 2283006).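 As to AC50: potency may reflect either rise or fall in cell number versus DMSO.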 The settings on record: primary human endothelial cells (HUVEC). A digest of the protocol:
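Proliferation of human vascular endothelial primary cells after 48 h dosing, quantified as SRB-stained protein at 560 nm relative to DMSO.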

Assay [13] concerns the target Nuclear receptor subfamily 1 group I member 2 (Homo sapiens) (UniProt O75469). Nature of the assay: ATG_PXR_TRANS: Attagene TRANS-FACTORIAL HepG2 Assay for human Pregnane X Receptor (PXR) (AID 2283008; active = hit-call score of the fitted dose curve at least 0.9, where 1 is the maximum). Summed up:
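Fluorescence intensity of FAM-labelled, HpaI-digested reporter amplicons, separated by capillary electrophoresis, quantifies induction. HepG2 cells with PXR-Gal4 trans-reporter system were exposed 24 h; DMSO defines baseline.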

For assay [14], the target named is human Peroxisome Proliferator-activated Receptor alpha (PPARa), PPARA (gene 5465) (UniProt Q07869). Nature of the assay: ATG_PPARa_TRANS: Attagene TRANS-FACTORIAL HepG2 Assay for human Peroxisome Proliferator-activated Receptor alpha (PPARa) (AID 2283001; active = hit-call score of the fitted dose curve at least 0.9, where 1 is the maximum;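 as to AC50: potency for gain of reporter signal over DMSO so agonist or activator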). Summed up:
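Reporter transcripts from GAL4-UAS units in transfected HepG2 were quantified 24 h after dosing. Detection used reverse transcription, PCR, fluorescent primer extension and capillary electrophoresis, with DMSO as baseline.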

Assay [15] can be described thus: ATG_M_61_TRANS: Attagene TRANS-FACTORIAL HepG2 Assay for M61 Transcription Factor (Internal Marker) (AID 2282988). The settings on record: HepG2 Attagene TRANS M61 internal marker reporter. Summed up:
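Background-control reporter transcript, measured after 24 h chemical exposure of transiently transfected HepG2 cells carrying multiple GAL4-UAS reporter units. Read-out by RT-PCR with 6-FAM primer extension and capillary electrophoresis, gain of signal versus DMSO.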

A short description of assay [16]: BSK_4H_Eotaxin3: BioMAP Diversity Plus: 4H Assay for Eotaxin 3 Biomarker Activity (AID 2283000).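 As to outcome: CCL26 protein level quantified by ELISA in parallel with SRB cytotoxicity check.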 The settings on record: primary human endothelial cells (HUVEC); actives raise or lower the signal. Summed up:
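Readout is Eotaxin-3 (CCL26) level by ELISA in primary human umbilical vein endothelial cells harvested 24 h after chemical exposure; activity fitted in both directions against DMSO control.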

Assay [17] addresses human Peroxisome Proliferator-activated Receptor delta (PPARd), PPARD (gene 5467) (UniProt Q03181). Nature of the assay: ATG_PPARd_TRANS: Attagene TRANS-FACTORIAL HepG2 Assay for human Peroxisome Proliferator-activated Receptor delta (PPARd) (AID 2283002; active = hit-call score of the fitted dose curve at least 0.9, where 1 is the maximum). Summed up: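 Transient HepG2 transfection (multiple GAL4-UAS RTUs, chimeric receptor-Gal4); 24 h dosing; total RNA → oligo(dT) RT → PCR → 6-FAM primer extension → HpaI cut → CE. Positive direction vs DMSO.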

For assay [18], the target named is Peroxisome proliferator-activated receptor gamma (Homo sapiens) (UniProt P37231). The experiment in a line: ATG_PPARg_TRANS: Attagene TRANS-FACTORIAL HepG2 Assay for human Peroxisome Proliferator-activated Receptor-gamma (PPARg) (AID 2283007; active = hit-call score of the fitted dose curve at least 0.9, where 1 is the maximum). A digest of the protocol:
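Liver-derived HepG2 cells expressing an exogenous NR-Gal4 chimera alongside GAL4-UAS reporter genes; 24 h exposure. Fluorescence of reporter RT-PCR products, separated by capillary electrophoresis, gives mRNA induction relative to DMSO.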

The target of assay [19] is human Retinoic Acid Receptor beta (RARb), RARB (gene 5915) (UniProt P10826). Nature of the assay: ATG_RARb_TRANS: Attagene TRANS-FACTORIAL HepG2 Assay for human Retinoic Acid Receptor beta (AID 2283004; active = hit-call score of the fitted dose curve at least 0.9, where 1 is the maximum). A digest of the protocol:
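Readout is reporter mRNA induction: RNA reverse-transcribed, PCR-amplified, FAM-labelled, HpaI-cut and resolved by capillary electrophoresis. Transiently transfected HepG2 cells carrying exogenous NR–Gal4 chimeras were dosed for 24 h; activity fitted upward relative to DMSO.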

The target of assay [20] is Retinoic acid receptor alpha (Homo sapiens) (UniProt P10276). The experiment in a line: ATG_RARa_TRANS: Attagene TRANS-FACTORIAL HepG2 Assay for human Retinoic Acid Receptor alpha (RARa) (AID 2283005; active = hit-call score of the fitted dose curve at least 0.9, where 1 is the maximum). A digest of the protocol: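 Reporter transcripts, measured by RT-PCR with fluorescent labeling and capillary electrophoresis after 24 h dosing, reflect activity of an exogenous human RARa–GAL4 fusion in transiently transfected HepG2. Fitted for increase relative to DMSO.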
Chain of Retinoic acid receptor alpha (Homo sapiens) (P10276 whole entry, looked up, the tested form may be a part): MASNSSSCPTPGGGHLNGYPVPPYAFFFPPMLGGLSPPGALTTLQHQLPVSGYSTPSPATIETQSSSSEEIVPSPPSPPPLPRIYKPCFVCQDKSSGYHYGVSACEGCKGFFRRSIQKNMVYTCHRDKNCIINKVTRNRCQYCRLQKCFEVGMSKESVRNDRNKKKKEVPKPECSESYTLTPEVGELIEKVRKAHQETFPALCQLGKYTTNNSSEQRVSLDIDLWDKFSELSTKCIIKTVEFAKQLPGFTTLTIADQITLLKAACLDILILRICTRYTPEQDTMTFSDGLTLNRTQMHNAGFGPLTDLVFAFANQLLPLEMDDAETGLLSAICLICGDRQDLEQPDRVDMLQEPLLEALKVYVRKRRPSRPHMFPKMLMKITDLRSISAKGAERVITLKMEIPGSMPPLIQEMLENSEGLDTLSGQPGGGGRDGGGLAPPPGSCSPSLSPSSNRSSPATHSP

Several values for one entry are separate records, joined by “and”; a condition that tells them apart may be missing. Identical values can stand only once. Inconclusive results are not listed. More than one record can exist for a structure, and the calls need not agree. Activity calls are given as the source filed them. The calls were made as follows, unless noted: active = hit-call score of the fitted dose curve at least 0.9, where 1 is the maximum; inactive = score below 0.9.

Chain of Nuclear respiratory factor 1 (Homo sapiens) (Q16656 whole entry, looked up): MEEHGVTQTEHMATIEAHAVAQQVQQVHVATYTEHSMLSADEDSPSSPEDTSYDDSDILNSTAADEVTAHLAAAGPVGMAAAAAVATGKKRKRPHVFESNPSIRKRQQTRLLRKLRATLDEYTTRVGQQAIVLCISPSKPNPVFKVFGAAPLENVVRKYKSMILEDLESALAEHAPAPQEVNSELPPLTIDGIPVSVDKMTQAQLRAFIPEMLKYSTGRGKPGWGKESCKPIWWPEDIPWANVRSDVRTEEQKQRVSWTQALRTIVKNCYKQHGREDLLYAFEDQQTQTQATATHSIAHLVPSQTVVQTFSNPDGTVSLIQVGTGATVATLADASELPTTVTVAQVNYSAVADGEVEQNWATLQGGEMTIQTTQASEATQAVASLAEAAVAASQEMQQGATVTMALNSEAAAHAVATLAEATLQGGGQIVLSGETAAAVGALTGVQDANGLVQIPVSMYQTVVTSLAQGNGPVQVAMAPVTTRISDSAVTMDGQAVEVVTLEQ
Chain of Nuclear receptor subfamily 1 group I member 2 (Homo sapiens) (O75469 whole entry, looked up, the tested form may be a part): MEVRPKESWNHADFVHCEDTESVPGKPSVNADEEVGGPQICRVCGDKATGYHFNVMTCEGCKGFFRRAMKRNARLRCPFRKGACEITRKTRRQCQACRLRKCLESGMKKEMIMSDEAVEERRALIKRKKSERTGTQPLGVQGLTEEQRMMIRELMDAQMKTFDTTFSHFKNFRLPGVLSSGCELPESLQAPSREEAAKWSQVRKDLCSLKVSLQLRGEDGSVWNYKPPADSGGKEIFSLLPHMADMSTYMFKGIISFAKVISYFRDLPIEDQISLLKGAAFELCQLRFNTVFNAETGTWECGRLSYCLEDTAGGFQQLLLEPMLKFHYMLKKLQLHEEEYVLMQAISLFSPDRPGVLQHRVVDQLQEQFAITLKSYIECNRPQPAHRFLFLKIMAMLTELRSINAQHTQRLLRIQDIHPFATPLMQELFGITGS
Chain of human Peroxisome Proliferator-activated Receptor delta (PPARd), PPARD (gene 5467) (Q03181 whole entry, looked up, the tested form may be a part): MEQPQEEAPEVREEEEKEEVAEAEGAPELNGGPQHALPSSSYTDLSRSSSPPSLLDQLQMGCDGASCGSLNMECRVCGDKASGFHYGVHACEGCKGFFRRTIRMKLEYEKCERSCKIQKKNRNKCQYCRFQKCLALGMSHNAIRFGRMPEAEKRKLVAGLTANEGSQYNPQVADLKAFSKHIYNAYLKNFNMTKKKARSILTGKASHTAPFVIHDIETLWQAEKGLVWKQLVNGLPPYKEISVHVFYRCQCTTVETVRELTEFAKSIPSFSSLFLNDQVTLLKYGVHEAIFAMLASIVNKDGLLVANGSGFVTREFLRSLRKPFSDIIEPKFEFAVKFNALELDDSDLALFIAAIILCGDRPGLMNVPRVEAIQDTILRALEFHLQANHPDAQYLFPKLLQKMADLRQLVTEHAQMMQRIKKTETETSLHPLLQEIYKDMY
Chain of human Peroxisome Proliferator-activated Receptor alpha (PPARa), PPARA (gene 5465) (Q07869 whole entry, looked up, the tested form may be a part): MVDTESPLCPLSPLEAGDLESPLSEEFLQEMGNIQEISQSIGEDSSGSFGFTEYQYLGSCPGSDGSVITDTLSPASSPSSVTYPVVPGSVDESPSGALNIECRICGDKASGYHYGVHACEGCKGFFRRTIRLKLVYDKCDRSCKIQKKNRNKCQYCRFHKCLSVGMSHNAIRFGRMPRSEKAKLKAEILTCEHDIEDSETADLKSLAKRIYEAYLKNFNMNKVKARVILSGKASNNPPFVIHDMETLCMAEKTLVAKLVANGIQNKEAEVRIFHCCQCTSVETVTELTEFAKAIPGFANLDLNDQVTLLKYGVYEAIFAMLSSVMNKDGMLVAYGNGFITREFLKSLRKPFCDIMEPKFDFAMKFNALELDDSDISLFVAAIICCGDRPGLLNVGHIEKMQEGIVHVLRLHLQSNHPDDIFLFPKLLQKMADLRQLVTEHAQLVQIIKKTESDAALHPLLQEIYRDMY
Chain of Myc proto-oncogene protein (Homo sapiens) (P01106 whole entry, looked up): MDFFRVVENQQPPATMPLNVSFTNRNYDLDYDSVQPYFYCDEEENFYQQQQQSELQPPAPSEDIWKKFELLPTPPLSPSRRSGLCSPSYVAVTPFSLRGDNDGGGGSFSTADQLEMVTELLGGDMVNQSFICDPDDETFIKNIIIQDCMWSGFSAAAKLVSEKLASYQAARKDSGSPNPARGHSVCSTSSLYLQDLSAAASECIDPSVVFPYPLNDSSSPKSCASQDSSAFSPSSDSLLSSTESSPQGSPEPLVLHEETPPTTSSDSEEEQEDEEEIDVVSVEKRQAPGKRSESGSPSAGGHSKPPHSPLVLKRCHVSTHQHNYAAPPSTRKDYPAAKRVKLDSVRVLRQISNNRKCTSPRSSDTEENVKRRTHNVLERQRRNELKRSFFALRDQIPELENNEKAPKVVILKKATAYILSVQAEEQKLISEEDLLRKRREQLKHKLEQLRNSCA
Chain of Peroxisome proliferator-activated receptor gamma (Homo sapiens) (P37231 whole entry, looked up, the tested form may be a part): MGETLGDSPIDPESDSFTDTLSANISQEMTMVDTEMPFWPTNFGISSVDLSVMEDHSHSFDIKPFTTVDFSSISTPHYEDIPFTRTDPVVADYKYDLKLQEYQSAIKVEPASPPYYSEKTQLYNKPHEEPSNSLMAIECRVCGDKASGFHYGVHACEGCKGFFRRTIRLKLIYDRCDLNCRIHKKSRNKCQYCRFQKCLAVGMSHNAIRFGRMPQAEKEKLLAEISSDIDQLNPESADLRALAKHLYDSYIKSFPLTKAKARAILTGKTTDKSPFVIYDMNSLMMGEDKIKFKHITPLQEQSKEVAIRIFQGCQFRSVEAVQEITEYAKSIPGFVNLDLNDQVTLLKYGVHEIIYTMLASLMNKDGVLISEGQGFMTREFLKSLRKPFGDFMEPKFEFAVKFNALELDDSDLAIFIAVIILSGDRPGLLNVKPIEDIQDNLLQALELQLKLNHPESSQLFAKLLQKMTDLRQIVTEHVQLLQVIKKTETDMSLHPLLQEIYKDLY
Chain of human Retinoic Acid Receptor beta (RARb), RARB (gene 5915) (P10826 whole entry, looked up, the tested form may be a part): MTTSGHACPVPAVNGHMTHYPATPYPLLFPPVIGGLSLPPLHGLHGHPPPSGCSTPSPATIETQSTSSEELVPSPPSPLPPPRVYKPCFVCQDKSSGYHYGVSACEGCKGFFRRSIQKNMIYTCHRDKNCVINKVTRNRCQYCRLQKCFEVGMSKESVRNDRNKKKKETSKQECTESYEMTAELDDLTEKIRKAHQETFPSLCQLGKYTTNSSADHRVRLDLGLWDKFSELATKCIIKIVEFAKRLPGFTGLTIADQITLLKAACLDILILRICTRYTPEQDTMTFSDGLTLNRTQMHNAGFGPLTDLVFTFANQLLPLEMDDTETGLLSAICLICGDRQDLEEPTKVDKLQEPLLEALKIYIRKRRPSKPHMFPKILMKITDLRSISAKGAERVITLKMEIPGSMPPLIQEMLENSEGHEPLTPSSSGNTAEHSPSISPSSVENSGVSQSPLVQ

What is called AC50 is the concentration giving half of the maximal activity seen. For the compound `COC[C@H](C)N(C(=O)CCl)c1c(C)csc1C`, the compound was classed as inactive in [1], in [2], in assay [3], in assay [4], in assay [5] and in [6]. The compound was called inactive in assay [7], in assay [8], in [9], in assay [10], in assay [11] and in assay [12]. In assay [13], the AC50 is 33.7 µM (active).

`O=C(NCO)NCO`: the result in assay [1], in assay [2], in assay [3], in assay [4], in assay [5] and in [6] was inactive. Besides, the compound was classed as inactive in assay [7] and in [14].

On to `CCC[CH2][Sn]([CH2]CCC)([CH2]CCC)[O]C(=O)c1ccccc1`, for which the outcome in assay [1], in assay [15], in assay [2], in [3], in [4] and in assay [6] was inactive. In addition, the result in [7] and in [14] was inactive. The AC50 in assay [5] was 0.188 µM (active); in assay [13] it was 0.344 µM (active).

`CCOC(=O)/C=C(C)/C=C/C[C@@H](C)CCCC(C)C`: the AC50 in assay [1] was 65.2 µM (active); in assay [2] it was 180 µM (active); in assay [3], 182 µM (active); in [4], 43.2 µM (active); in assay [5], 56.5 µM (active); in [6], 25 µM (active). The concentration at half-maximal activity (AC50) is 15.6 µM (active) in assay [8]; 33.1 µM (active) in assay [9]; 26.6 µM (active) in assay [10]; 30 µM (active) in assay [16]; 64.9 µM (active) in assay [14]; 20 µM (active) in assay [12]. Moreover, the AC50 in assay [18] is 1.56 µM (active); in [13] it was 5.32 µM (active). The compound was called inactive in [7] and in assay [17].

As to `CC(C)(C)CC(C)(C)c1ccc(O)cc1`, the compound was classed as inactive in [1], in [2], in assay [3], in assay [4], in assay [6] and in [7]. Further, the outcome in assay [17] and in assay [13] was inactive. Moreover, the half-maximal activity concentration (AC50) is 11 µM (active) [middle of 4 runs] in assay [5]; 16 µM (active) and 16.4 µM (active) in [7]; 7.99 µM (active) in [8]; 7.17 µM (active) in assay [9]; 6.92 µM (active) in assay [10]; 8.11 µM (active) in assay [16]. Moreover, the half-maximal activity concentration (AC50) in [12] was 7.69 µM (active); in [13], 8.34 µM (active) and 7.58 µM (active) and 5.92 µM (active).

`Nc1ncc([N+](=O)[O-])s1`: the outcome in [1], in [2], in assay [3], in assay [4], in assay [6] and in assay [7] was inactive. Moreover, the outcome in [9], in assay [10], in assay [14], in assay [17], in [11] and in [12] was inactive. The call in assay [13] was inactive. Besides, the AC50 is 73.2 µM (active) in assay [5] and 12.2 µM (active) in assay [8].

As for `CCOP(=S)(OCC)SCSP(=S)(OCC)OCC`, the call in assay [1], in [2], in assay [3], in assay [4], in assay [5] and in [6] was inactive. Further, the compound was classed as inactive in assay [7], in [8], in assay [9], in [10], in assay [16] and in [19]. Further, the compound was classed as inactive in [20], in assay [12] and in assay [18]. The AC50 in assay [13] is 0.168 µM (active).
